Hits are enriched below; roughly 6.1% of the tested compounds scored in any of these assays.
ERG-DNA inh: inhibitors of human ERG Ets domain-DNA interaction; P11308; Potency, µM (doses to about 76.9 µM), most hits filed as inhibitors; AID 624246; 370,000 tested, 0.028% active; fluorescence polarization, His-ERG Ets domain / labelled DNA; active = well fitted inhibition curve with a large enough effect in the polarisation, with a control signal flat; inconclusive = small, poorly fitted or top-dose-only effect, or effect the other way, or a change in a side signal; inactive = no such curve, though single readings can be large or run the other way; the % refers to the polarisation;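 also: polarization taken with two DNA probes labelled with fluorescein and Texas red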
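His-tagged ERG Ets domain (1 uM in the protein solution; 300mM KCl, 50mM Tris-HCl, 1mM EDTA, 1mM DTT, pH 7.5) received compound, then a probe mix of 5 nM fluorescein-DNA and 100nM Texas-615-DNA. Fluorescence polarization was read for both dyes.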
DRD3 antagonist: D3 dopamine receptor (human) antagonism; D3R cells, DiscoveRx beta-arrestin luminescence, antagonist mode; stronger effect = lower value; 360,000 tested, 2.5% active; P35462; AID 652054; max response, negative = inhibition, %; in the data active = max response below about -50%; inconclusive = no clear call, values can overlap the other calls
Target sequence (P35462 whole entry, looked up): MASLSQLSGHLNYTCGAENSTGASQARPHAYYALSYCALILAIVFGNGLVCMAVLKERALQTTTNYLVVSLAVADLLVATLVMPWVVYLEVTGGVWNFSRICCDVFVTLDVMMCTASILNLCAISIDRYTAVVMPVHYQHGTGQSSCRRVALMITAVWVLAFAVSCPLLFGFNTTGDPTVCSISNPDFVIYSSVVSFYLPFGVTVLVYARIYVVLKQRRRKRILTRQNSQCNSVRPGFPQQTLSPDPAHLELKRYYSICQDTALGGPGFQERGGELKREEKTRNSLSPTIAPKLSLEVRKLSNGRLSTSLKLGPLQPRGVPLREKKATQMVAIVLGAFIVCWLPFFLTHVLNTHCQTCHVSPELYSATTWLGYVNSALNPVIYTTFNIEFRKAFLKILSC
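Cells plated overnight at 1500 cells/well, then exposed to library compounds with dopamine controls for 90 minutes at 37 degrees C. DiscoveRx reagent added for 30–60 minutes at room temperature; luminescence read, quantitative HTS format.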
D1 agonist: activates the human D1 dopamine receptor. 360,000 tested, 1% active. HEK293 T-REx D1 cells, calcium flux, agonist mode. activation, % at 2 µM. P21728. AID 504660; in the data active = activation above about 30%
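Tetracycline-induced HEK293 TREx D1 cells, force-coupled to calcium signalling, were dye-loaded with a no-wash calcium kit. Compound was pin-added after a 10 s baseline. Fluorescence was read kinetically at 1 cycle/s for 180 s, with calcium rises flagged as agonism.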
D1 antag: blocks dopamine activation of the human D1 receptor | AID 504652 | activity change, negative = inhibition, % at 10 µM | 360,000 tested, 3.2% active | HEK293 TREx D1 cells, calcium flux, dopamine EC80; stronger effect = lower value | P21728; in the data active = activity change below about -30%
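Antagonism measured as reduced calcium response to an EC80 dopamine addition following 180 s compound pre-read; cells were inducible HEK293 Trex D1 plated overnight at 30 C, read kinetically at 1 cycle/sec.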
D1 potentiator: human D1 dopamine receptor positive modulation; 360,000 tested, 0.036% active; potentiation, % at 10 µM; P21728; HEK293 TREx D1 cells, calcium flux, dopamine EC20 potentiation; AID 504651; in the data active = potentiation above about 30%
DRD3 agonist: D3 dopamine receptor (human) agonism; P35462; D3R DiscoveRx beta-arrestin cells, luminescence, 90 min; max activation, %; 410,000 tested, 0.58% active; in the data active = max activation above about 30%
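Agonist mode: compounds and dopamine controls were applied to plated cells for 90 min at 37 degrees C after an overnight attachment at 1500 cells/well. Luminescent read-out followed 30 - 60 minutes at room temperature with DiscoveRx detection reagent.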
Of the large screens only hits and unclear results are named; the others gave an inactive call; ! = not confirmed by another sample.

CCOc1cc(CC(=O)N[C@@H](CC(C)C)c2ccccc2N2CCCCC2)ccc1C(=O)O	DRD3 agonist 96.5!
COc1ccc(Nc2cc(C(=O)NCCCN(C)C3CCCCC3)c3ccccc3n2)c(OC)c1	D1 agonist 34 (no result: DRD3 antagonist)
COCC(C)NC(=O)CCc1nnc(C2(c3ccc(Cl)cc3)CCC2)o1 (stereo not given)	D1 antag -51.4
Cc1c(C(=O)Nc2ccc(S(=O)(=O)N(C)C3CCN(C)CC3)cc2)oc2c(Cl)cccc12	DRD3 antagonist -66.2, D1 agonist 58.8, D1 antag -59.7
c1ccc(-c2ccccc2OCCCCN2CCCCC2)cc1	DRD3 antagonist -71.4
Cc1nn(-c2ccc(C(=O)NCC(c3ccco3)N3CCCC3)cc2)c(C)c1Cl (stereo not given)	DRD3 agonist 57
Cc1ccc(CN(CC(=O)NCCc2ccccc2)C(=O)CCCC(=O)Nc2cc(C)on2)cc1	none
N#CC(C#N)=C(Nc1ccc(F)cc1)SCc1cccc(F)c1	D1 agonist 34, D1 antag -44
Cc1ccc(S(=O)(=O)C/N=C(/NC(=S)N(c2ccccc2)c2ccccc2)c2ccccc2)cc1	DRD3 antagonist -55.6 (no result: ERG-DNA inh)
CC(C)Oc1ccc(CNC(=O)c2ccc3c(c2)N(C)CCS3)cc1	DRD3 antagonist -74
CCOc1ccc(CNC(=O)c2cc3oc4ccccc4c3n2C)cc1	none
CC(=O)c1ccc(N(CC(=O)NC2CCCC2)C(=O)CNC(=O)c2cccs2)cc1	none
CCc1ccccc1NC(=O)C1(S(=O)(=O)c2ccc(Cl)cc2)CC1	none (no result: DRD3 antagonist)
COc1cc2c(cc1O)C(Cc1ccc(O)cc1)[N+](C)([O-])CC2 (stereo not given)	D1 antag -38
COc1ccc(C2CC(=O)C(C=NCC(C)C)=C(O)C2)cc1 (stereo not given)	none
Cc1cc(C)n(CCNC(=O)c2cc(COc3c(F)cccc3F)on2)n1	none
COc1ccccc1C(=O)Nc1ccnn1C1CCN(C/C=C/c2ccc(F)cc2)CC1	D1 antag -32
Cc1ccc(C)c(NC(=O)Cn2c(=O)n(CCC(C)C)c(=O)c3cccnc32)c1	D1 antag -42.8 (no result: DRD3 antagonist)
CCCn1c(SCC(=O)NC(C)C23CC4CC(CC(C4)C2)C3)n[nH]c1=O (stereo not given)	none
CCOC(=O)C1(C)/C(=N/Nc2ccc(Cl)cc2)C(=O)C(=O)N1c1ccccc1 (stereo not given)	DRD3 antagonist inconclusive
CN1CCN(C2CN(Cc3cn(Cc4cccc(C(F)(F)F)c4)nn3)S(=O)(=O)C2)CC1 (stereo not given)	DRD3 antagonist -50.9 (no result: ERG-DNA inh, D1 agonist, D1 antag, D1 potentiator)
CC1CCCCC12NC(=O)N(CC(=O)N1CCN(S(=O)(=O)c3ccc4c(c3)CCC4)CC1)C2=O (stereo not given)	none
O=C(CNC(=O)Cc1ccccc1)NCC(=O)OCc1ccc(C(=O)c2ccccc2)cc1	D1 antag -63
O=[N+]([O-])c1ccc(OCCCCN2CCCCC2)cc1	DRD3 antagonist -58
CN1CCN(C(=O)c2ccc3c(c2)N(Cc2ccccc2F)C(=O)c2ccccc2S3=O)CC1 (stereo not given)	DRD3 antagonist inconclusive
COc1ccc(NC(=O)CC2C(=O)N(c3ccc(C)cc3)C(=O)N2CCc2ccccc2)cc1 (stereo not given)	D1 antag -37 (no result: DRD3 antagonist)
COC(=O)CSC1=C(C#N)C(c2cccc(OC)c2)CC(=O)N1 (stereo not given)	D1 antag -42 (no result: D1 potentiator)
O=C(COC(=O)Cn1nc(-c2ccccc2)oc1=O)Nc1ccc(F)cc1	D1 antag -34
CC(OC(=O)c1ccc(S(=O)(=O)N(C)C)cc1)C(=O)Nc1ccc(Cl)cn1 (stereo not given)	D1 antag -60
Cc1ccc2nc(SCC(=O)Nc3ccc(C(N)=O)cc3)[nH]c2c1	none
CC(NS(=O)(=O)c1ccc(Cl)cc1)C(=O)OCC(=O)c1ccc[nH]1 (stereo not given)	none
C/C(=N\NS(=O)(=O)c1ccc([N+](=O)[O-])cc1)c1ccc2c(c1)OCO2	D1 antag -31
CCC(=O)Nc1sc2c(c1C(N)=O)CCN(Cc1ccccc1)C2	D1 agonist 166
N#CCC(=O)N/N=C/c1ccc(OCc2ccccc2)cc1	none
Cc1oc(C(=O)Nc2ccc(O)cc2)cc1COc1ccccc1	D1 antag -32
CCNc1nc(NCC)n2c(SCC(=O)Nc3ccc(Br)cc3F)nnc2n1	none
Cc1cc(C)c(S(=O)(=O)Nc2ccc(O)c(Sc3ncn[nH]3)c2)cc1C	DRD3 antagonist inconclusive
COc1ccc(CCN(C)C(=O)C2CC(=O)N(Cc3ccc(C)cc3)C2)cc1OC (stereo not given)	D1 antag -34.1 (no result: D1 potentiator)
CC1(C(=O)NS(=O)(=O)C2CC2)CCCN(C(=O)C2(c3ccc(Cl)cc3)CCCC2)C1 (stereo not given)	none (no result: ERG-DNA inh, D1 agonist, D1 antag, D1 potentiator)
Cc1ccccc1C(=O)N1CCc2ccccc2C1	D1 agonist 49 (no result: ERG-DNA inh)
O=C(NCc1ccc(F)cc1)c1cc(C2CCCCN2S(=O)(=O)Cc2ccccc2)on1 (stereo not given)	DRD3 antagonist -99 (no result: ERG-DNA inh, D1 agonist, D1 antag, D1 potentiator)
Cc1nn(Cc2c(F)c(F)c(F)c(F)c2F)c(C)c1NC(=O)c1ccc(COc2ccccc2Cl)cc1	D1 antag -33.8
COc1ccc(NC(=O)Nc2sc(=S)n(C)c2C)cc1	none
CCOC(=O)C1(CC2CC2)CCN(Cc2ccc(O)c(Cl)c2)CC1	none (no result: ERG-DNA inh, DRD3 antagonist, DRD3 agonist)
COC(=O)c1[nH]c2cccc(OC)c2c1NC(=O)CCN1CCC(C(N)=O)CC1	none (no result: ERG-DNA inh, DRD3 antagonist, DRD3 agonist)
c1ccc(Sc2ncnc3c2oc2ccccc23)cc1	D1 antag -35
COc1cccc(NC(=O)CN2CCSc3ccccc32)c1	none
CC[C@@]12C(=O)N(c3cccc(Br)c3)C(=O)N1[C@H](c1ccc(F)cc1)[C@@H]1C(=O)N(C3CCCCC3)C(=O)[C@@H]12	none
CCCCNC(=O)Cn1cnc([N+](=O)[O-])n1	none
CCc1ccc(C(=O)NC(C(=O)NCC2CCCO2)C(C)C)cc1 (stereo not given)	DRD3 antagonist -88
Cc1ccc2nc(SCc3ccc([N+](=O)[O-])cc3)[nH]c2c1	D1 antag -35
Cc1c(C(=O)NCCSCc2cccc(C(F)(F)F)c2)cnn1-c1ccc(F)cc1	none
Cc1ccc(Cn2nnc(C(=O)Nc3cccc(C)c3C)c2N)cc1	D1 agonist 94
CCOc1cc(/C=N/Nc2nc(-c3cccc(S(=O)(=O)N4CCCC4)c3)cs2)ccc1O	none
O=[N+]([O-])c1ccc(N=Nc2ccc(O)c3ccccc23)cc1	DRD3 antagonist -71.3 (no result: D1 agonist, D1 antag, D1 potentiator)
O=C1C2C3C=CC(C3)C2C(=O)N1c1n[nH]c(-c2ccccc2)n1 (stereo not given)	DRD3 agonist 34
O=C(OCC1CCNCC1)c1ccc2c(c1)OCO2	none
COc1cccc(CN2CCC(CO)(CC3CCCCO3)CC2)c1 (stereo not given)	none
CCOC(=O)c1ccc(COc2ccc(C(C)C)cc2)o1	none
CC(=O)Nc1ccc2c3c(cccc13)C(=O)N(c1ccccc1)C2=O	none
Cn1c(SCC(=O)Nc2cccc(Br)c2)nnc1-c1cc2ccccc2o1	none
COc1cc(/C=N/O)cc(Cl)c1OC	D1 agonist 88.7

Screens deposited in PubChem BioAssay by National Center for Advancing Translational Sciences (NCATS).
